USP30 inh: human USP30 deubiquitinase inhibition; actives 5.3% (n = 47,000); AID 1645860; Q70CQ3; purified USP30, Ub-rhodamine cleavage fluorescence; inhibition, % at 25 µM
USP28 inh: blocks human USP28 ubiquitin-rhodamine cleavage | AID 1645857 | inhibition, % at 25 µM | purified USP28, Ub-rhodamine cleavage fluorescence, 30 min | Q96RU2 | actives 3% (n = 47,000)
Target sequence (Q96RU2 whole entry, looked up): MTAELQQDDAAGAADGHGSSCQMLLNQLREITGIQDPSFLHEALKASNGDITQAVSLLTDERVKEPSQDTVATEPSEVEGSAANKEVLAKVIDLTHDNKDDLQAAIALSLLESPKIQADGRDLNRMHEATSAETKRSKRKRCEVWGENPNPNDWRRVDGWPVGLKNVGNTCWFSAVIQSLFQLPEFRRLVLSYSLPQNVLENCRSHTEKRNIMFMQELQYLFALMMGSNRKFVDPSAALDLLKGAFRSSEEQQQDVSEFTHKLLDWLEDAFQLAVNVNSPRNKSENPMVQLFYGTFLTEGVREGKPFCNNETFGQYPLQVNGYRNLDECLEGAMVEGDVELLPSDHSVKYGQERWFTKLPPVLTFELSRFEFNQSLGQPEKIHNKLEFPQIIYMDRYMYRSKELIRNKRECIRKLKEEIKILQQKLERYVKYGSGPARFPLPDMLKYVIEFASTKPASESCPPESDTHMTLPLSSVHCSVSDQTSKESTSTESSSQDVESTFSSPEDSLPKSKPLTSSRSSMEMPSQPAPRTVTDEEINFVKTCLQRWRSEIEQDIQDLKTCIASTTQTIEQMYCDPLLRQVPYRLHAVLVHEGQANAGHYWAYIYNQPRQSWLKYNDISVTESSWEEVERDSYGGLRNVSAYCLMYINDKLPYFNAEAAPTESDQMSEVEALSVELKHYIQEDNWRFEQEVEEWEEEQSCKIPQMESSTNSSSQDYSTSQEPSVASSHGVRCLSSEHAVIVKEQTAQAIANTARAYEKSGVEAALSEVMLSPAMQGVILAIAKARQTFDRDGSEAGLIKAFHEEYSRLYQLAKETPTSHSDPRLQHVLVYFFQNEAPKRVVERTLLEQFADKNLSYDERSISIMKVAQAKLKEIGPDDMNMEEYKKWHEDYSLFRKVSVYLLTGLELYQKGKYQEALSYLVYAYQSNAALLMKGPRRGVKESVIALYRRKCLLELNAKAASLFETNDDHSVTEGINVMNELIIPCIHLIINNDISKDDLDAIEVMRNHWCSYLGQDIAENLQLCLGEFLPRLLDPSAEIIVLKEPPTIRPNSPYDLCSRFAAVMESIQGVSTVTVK
USP17 block: blocks human USP17 ubiquitin-rhodamine cleavage; A8MUK1; purified USP17, Ub-rhodamine cleavage fluorescence, 3 h; inhibition, % at 50 µM; actives 6.5% (n = 47,000)
* hit, by the source's call; i = inactive; . = no result shown. Shown are actives, neighbours in structure and some others; about 11% of the full set was active somewhere. Cut-off read from the data, not from the text of the source: active = inhibition above about 30%; inactive = the rest.

SMILES	USP30 inh	USP28 inh	USP17 block
O=C(COC(=O)c1ccc(F)c(S(=O)(=O)N2CCOCC2)c1)NC1CCCCC1	-0.2	7.8	8.9
Cc1cccc(CS(=O)(=O)c2cn(CC(=O)N3CCCC3)c3ccccc23)c1	-7.6	-0.1	-11.8
COc1ccccc1-n1c(CNC(=O)c2ccccc2F)nnc1SCC(=O)N1CCc2ccccc21	17.2	7.8	5.0
COCCNc1ncnc2c1oc1nc(CC(C)C)c3c(c12)CCC3	44.0*	9.8	-14.5
CN(CC(=O)Nc1ccccc1C(=O)NC1CC1)Cc1ccc2c(c1)OCO2	3.5	0.0	7.8
CC(C)(C)CNC(=O)c1cc(-c2cnc(N3CCOCC3)nc2)cn1CC1CC1	-39.4	-3.1	-10.3
Cc1c(C(=O)Nc2ccccn2)oc2c(Cl)cccc12	48.1*	22.6	32.7*
COc1ccc(CCNc2ccc3c(cc2=O)[C@@H](NC(C)=O)CCc2cc(OC)c(OC)c(OC)c2-3)cc1OC	-123.6	-53.7	-74.2
Cc1cc2nc(C3CCCCN3C(=O)c3ccnn3C)ccn2n1 (centres undefined)	0.1	0.3	-3.5
C=CCNC(=O)c1cc2c(=O)n3ccccc3nc2n1Cc1ccccc1	.	.	20.5
CC1CCN(c2cc(-n3cnc(C(=O)N4CCCC(C)C4)c3)ncn2)CC1 (centres undefined)	-0.3	62.3*	0.8
Cc1nc(SCC(=O)c2ccc(Cl)cc2)c2oc3ccccc3c2n1	-162.1	-15.9	-39.3
Cc1noc(C)c1CNC(=O)c1nc(Cc2c[nH]c3ccccc23)no1	-106.5	-35.2	-39.8
CCc1nc2ccc(C(=O)Nc3nc(-c4ccc5c(c4)CCN5S(=O)(=O)c4ccccc4)c(C)s3)cc2nc1CC	-3.8	15.4	32.4*
O=C(Nc1nc2ccsc2c(=O)s1)C1CCC1	i	4.6	5.5
CN(C(=O)c1ccncc1)[C@H]1CC[C@@]2(C)C[C@H](c3ccccc3)C[C@](C)(O2)[C@@H]1O	28.7	80.8*	11.1
Cc1ccnc(-n2c(C)c(C)c3c(=N)n(Cc4ccccc4)cnc32)c1	-74.1	-17.4	-21.3
COc1ccc(NC(=O)CC(C)N2CCCC2)cc1 (centres undefined)	12.7	5.4	0.0
OC1(CN2CCCCC2Cn2cncn2)CCCCC1 (centres undefined)	-62.1	-28.0	-14.5
COc1cccc(CNC(=O)c2ccc(CSc3nc4ccncc4n3Cc3ccccc3F)cc2)c1	53.7*	34.2*	35.8*
Cc1noc(C)c1CCC(=O)N[C@H](C)Cn1nnc2ccccc21	-1.6	6.4	3.5
CC(=O)N1CCc2cc(C(O)CN3CCN(c4ccccc4F)CC3)ccc21 (centres undefined)	25.0	3.7	-2.5
CCOC(=O)c1noc2nc(C)n(Cc3nc(-c4ccc(OC)cc4)oc3C)c(=O)c12	-3.1	-1.3	0.0
Cc1ccc2nc(-c3ccc(NC(=O)COc4ccc5c(c4)OCO5)cc3)sc2c1	2.9	0.9	14.0
Cc1sc(NC(=O)CN2CCOCC2)nc1-c1ccc2c(c1)CCN2C(=O)C(C)C	-29.6	0.0	-7.5
SMILES	USP30 inh	USP28 inh	USP17 block
COc1ccccc1/C=C(\C(=O)N1CCN(c2ccccc2)CC1)c1ccccc1	35.3*	14.4	6.7
COc1ccc(CC(NC(C)=O)C(=O)NC2CCN(c3c(Cc4ccccc4)c(C)nc4ncnn34)CC2)c(OC)c1 (centres undefined)	-2.9	0.6	4.6
Cc1c(C(=O)Nc2ccccn2)oc2ccccc12	.	.	13.5
O=C(Cc1ccc(-n2c(=O)[nH]c3ccccc3c2=O)cc1)N1CCN(c2ccccc2)CC1	-0.2	4.7	12.1
Cc1nn(-c2ccc(F)cc2)c(C)c1S(=O)(=O)N1CCC(C)CC1	15.1	12.4	4.6
Cc1ccc(F)cc1S(=O)(=O)NCc1ccc(N2CCN(C)CC2)cc1	36.1*	14.8	16.0
Cc1ccc(C(=O)Nc2ccc3nccnc3c2)cc1	29.1	58.5*	5.8
COc1ccccc1-c1nc(-c2nnn(-c3ccc(F)cc3)c2C)no1	.	.	12.4
COC1COC2(CCN(Cc3cccnc3)CC2)C1 (centres undefined)	-41.3	-15.5	-37.5
Cc1nn(C)c(C)c1NC(=O)C(C)N1CC2(CCOCC2)Oc2ccccc2C1=O (centres undefined)	-30.5	-18.7	-7.0
O=C(CSc1nnc2n(-c3ccccc3)c(=O)c3ccccc3n12)c1ccc(F)cc1	2.9	-4.0	3.4
O=C(COC(=O)[C@@H]1CCCN1S(=O)(=O)c1ccc(Cl)cc1)Nc1ccccc1	-0.7	-2.7	-5.3
CCOc1cc2[nH]c(=O)n(CC3CCC(C(=O)N4CCC5(CC4)OCCO5)CC3)c(=O)c2cc1OCC (centres undefined)	10.8	-0.2	4.5
O=C(Cc1ccc(-n2c(=O)c3ccccc3n(CC(=O)Nc3cc(Cl)cc(Cl)c3)c2=O)cc1)NCCc1ccccc1	-87.8	-7.7	-2.3
COc1ccc(S(=O)(=O)NCC(C)(C)SCc2ccc(F)cc2)cc1	31.3*	7.5	21.0
CC(C)=CCCC(C)(O)[C@H]1CC[C@]2(C)[C@@H]1CC[C@@H]1[C@@]3(C)CC[C@H](O)C(C)(C)[C@@H]3CC[C@]12C (some centres undefined)	-16.4	-2.7	0.5
COc1ccc(C(=O)Nc2cc(-c3cccnc3)no2)cn1	14.8	0.0	-0.2
COc1ccc(C(=O)NC(=NCCc2c[nH]c3cc(OC)ccc23)Nc2nc(C)cc(C)n2)cc1	-4.9	3.0	16.6
COC1O[C@@]2(O)[C@H](O)CO[C@H]3O[C@H]4[C@@H](C1=C[C@H](O)[C@@H]1C5=C(C(C)C)CC[C@]5(C)CC[C@@]41C)[C@]32O (some centres undefined)	-1.0	-2.7	-2.9
O=C1COc2ccc(C(=O)COC(=O)C3(c4ccc(F)cc4)CCCC3)cc2N1	10.8	3.3	8.5
CC(c1ccccc1)c1nc(-c2ccc(=O)[nH]c2)no1 (centres undefined)	7.9	60.9*	-2.5
COc1ccc(NC(=O)COC(=O)c2cccc(S(=O)(=O)N(C)c3cccc(Cl)c3)c2)c(OC)c1	33.0*	5.4	1.5
CCN(C(=O)[C@@H]1[C@H]2C[C@H]3[C@@H]1C(=O)O[C@H]3C2)c1c(C)cccc1C	14.4	11.0	16.6
O=C(CSc1nnc(CNC(=O)c2cccs2)o1)c1ccccc1	16.2	24.9	-2.2
COc1ccc(C(=O)Nc2cnc(-c3ccccc3)nc2)cc1	-16.8	-10.2	38.3*
SMILES	USP30 inh	USP28 inh	USP17 block
Cc1csc2ncc(C(=O)NCCc3ccc(Cl)cc3)c(=O)n12	26.1	14.0	37.2*
O=C1CC2(CCCCC2)CC(=O)N1c1cc(S(=O)(=O)N2CCCCC2)ccc1Cl	3.1	7.1	12.7
COC(=O)c1ccc2c(=O)n(CCCCCC(=O)NCCc3ccc(OC)c(OC)c3)c(=O)[nH]c2c1	46.4*	29.2	25.3
COc1ccc(C)cc1NC(=O)c1ccc(-n2nnnc2SC)cc1	51.8*	28.0	73.2*
COc1ccc(NC(=O)CSc2nc3c(c(=O)[nH]2)CCCC3)c(OC)c1	3.4	0.0	1.9
c1cncc(-c2nc(Nc3ccc4c(c3)OCCO4)c3ccccc3n2)c1	52.8*	43.7*	42.0*
Cc1cc(C(F)(F)F)nc(-n2cc(-c3ccccc3)nn2)n1	12.7	-5.4	34.5*

Compound activity: PubChem, Buhrlage Lab, Dana-Farber Cancer Institute and Novartis Institutes for BioMedical Research (Cambridge, Mass)
